From PubChem BioAssay (NCATS)
Inconclusive results are not listed. Activity calls are given as the source filed them. Calls follow the shape of the dose curve; as a rule, active = well fitted inhibition curve with a large enough effect; inconclusive = small, poorly fitted or top-dose-only effect; inactive = flat fitted curve, though single readings scatter. Bridge positions count the residues as written; N and C are the ends. Square brackets hold non-standard residues; d marks the D form. Peptide text beside a SMILES is read from it. * marks the point of attachment. Octanoyl(6-Me) = CCC(C)CCCCC(=O)*; Dab = NCC[CH](N)C(=O)O

What was measured:
Experiment in all cases: qHTS profiling for inhibitors of Plasmodium falciparum proliferation (AID 504749); also: nearly all actives have a fitted effect of over 60% in size
Conditions in all cases: P. falciparum in erythrocytes, SYBR Green DNA, 72 h; series mostly up to 28.7 µM
7G8 = tested on: 7G8
Method in brief: (§1)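 P. falciparum-infected erythrocytes (0.3% parasitemia, 2.5% hematocrit final) were exposed to compounds for 72 h at 37 C in 5% CO2, then lysed with SYBR Green buffer overnight at room temperature; parasite DNA fluorescence was normalized to artemisinin and DMSO controls.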

AS120 = tested on: AS120
Method in brief: as §1

C2A = tested on: C2A
Method in brief: as §1

CP191 = tested on: CP191
Method in brief: as §1

CP194 = tested on: CP194
Method in brief: as §1

CP201 = tested on: CP201
Method in brief: as §1

CP237 = tested on: CP237
Method in brief: as §1

CP247 = tested on: CP247
Method in brief: as §1

CP256 = tested on: CP256
Method in brief: as §1

CP260 = tested on: CP260
Method in brief: as §1

CP265 = tested on: CP265
Method in brief: as §1

CP268 = tested on: CP268
Method in brief: as §1

CP297 = tested on: CP297
Method in brief: as §1

CP325 = tested on: CP325
Method in brief: as §1

DFO2036 = tested on: DFO2036
Method in brief: as §1

DIV14 = tested on: DIV14
Method in brief: as §1

DIV17 = tested on: DIV17
Method in brief: as §1

Dd2 = tested on: Dd2
Method in brief: as §1

PC26 = tested on: PC26
Method in brief: as §1

SC27B = tested on: SC27B
Method in brief: as §1

Measured: Potency
Potency is read from the fitted curve at half-maximal effect.

CC1CCC(C(C)C)C(OC(=O)c2ccccc2O)C1 (centres undefined)
inactive: all assays above

CCC(=O)O[C@@H](OP(=O)(CCCCc1ccccc1)CC(=O)N1C[C@H](C2CCCCC2)C[C@H]1C(=O)O)C(C)C (some centres undefined)
active: 7G8 12600 nM
inactive: all other assays above

CC(=O)O[C@@]12CO[C@@H]1C[C@H](O)[C@@]1(C)C(=O)[C@H](O)C3=C(C)[C@@H](OC(=O)C(O)[C@@H](NC(=O)OC(C)(C)C)c4ccccc4)C[C@@](O)([C@@H](OC(=O)c4ccccc4)[C@H]21)C3(C)C (some centres undefined)
active: 7G8 398 nM | AS120 28.2 nM | C2A 31.6 nM | CP191 28.2 nM | CP194 67.5 nM | CP237 17.8 nM | CP247 39.8 nM | CP256 31.6 nM | CP260 25.1 nM | CP265 79.4 nM | CP297 95.3 nM | DFO2036 22.4 nM | DIV14 1200 nM | DIV17 1350 nM | Dd2 10 nM | PC26 37.9 nM | SC27B 199 nM

Nc1nc(Cl)nc2c1ncn2C1CC(O)C(CO)O1 (centres undefined)
inactive: CP194 | CP201 | CP268 | CP297 | CP325 | DIV14 | DIV17 | PC26

CCC(C)CCCCC(=O)NC(CCN)C(=O)NC(C(=O)NC(CCN)C(=O)NC1CCNC(=O)C(C(C)O)NC(=O)C(CCN)NC(=O)C(CCN)NC(=O)C(CC(C)C)NC(=O)C(Cc2ccccc2)NC(=O)C(CCN)NC1=O)C(C)O (centres undefined) ({Octanoyl(6-Me)}-[Dab]T[Dab][Dab][Dab]FL[Dab][Dab]T; lactam 4-C; configuration not given here)
not listed: CP265
inactive: all other assays above

CO/N=C(/C(=O)N[C@@H]1C(=O)N2C(C(=O)O)=CCS[C@H]12)c1csc(N)n1
not listed: DIV14
inactive: all other assays above

Cc1cc(CC(C)CC(C)(C)C)n(O)c(=O)c1 (centres undefined)
active: 7G8 2820 nM | AS120 2510 nM | C2A 2510 nM | CP191 1120 nM | CP194 4260 nM | CP201 4780 nM | CP237 2820 nM | CP247 2240 nM | CP256 1260 nM | CP260 3160 nM | CP265 2820 nM | CP268 2690 nM | CP297 1690 nM | CP325 2390 nM | DFO2036 1780 nM | DIV14 1510 nM | DIV17 1510 nM | Dd2 7940 nM | PC26 3790 nM | SC27B 2820 nM

CC1(C)S[C@@H]2[C@H](NC(=O)COc3ccccc3)C(=O)N2[C@H]1C(=O)O
inactive: all assays above

CC(C)(CO)C(O)C(=O)NCCCC(=O)O (centres undefined)
active: AS120 7.1 nM | CP247 11.2 nM | CP265 14.1 nM

O=NCc1ccc([N+](=O)[O-])o1
active: 7G8 8910 nM
not listed: AS120 | CP247 | CP268 | CP297 | DIV14 | DIV17 | PC26
inactive: all other assays above

C/C=C\c1ccc(OC)cc1
inactive: all assays above

CCN1/C(=C/C=C/C=C/c2sc3ccccc3[n+]2CC)Sc2ccccc21
active: 7G8 891 nM | AS120 5010 nM | C2A 3550 nM | CP191 3550 nM | CP194 6750 nM | CP201 12000 nM | CP237 1580 nM | CP247 4470 nM | CP256 4470 nM | CP260 631 nM | CP265 5010 nM | CP268 12000 nM | CP297 12000 nM | DFO2036 3550 nM | DIV14 8490 nM | DIV17 9530 nM | Dd2 2240 nM | SC27B 6310 nM

CN(C)CCCCCCN(C)C
inactive: all assays above

C1OCOCO1
not listed: CP194
inactive: all other assays above

CN1CC[C@H](CN2c3ccccc3Sc3ccccc32)C1
active: 7G8 1410 nM | AS120 12600 nM | C2A 10000 nM | CP191 10000 nM | CP237 6310 nM | CP247 7940 nM | CP256 8910 nM | CP260 11200 nM | CP265 11200 nM | CP268 15100 nM | CP297 6750 nM | CP325 15100 nM | DFO2036 12600 nM | DIV14 4260 nM | DIV17 5360 nM | Dd2 3550 nM | PC26 13500 nM | SC27B 11200 nM
